PubChem BioAssay (Tox21)
Inconclusive results are not listed. A call without a number means that no potency is given here. Values without a mark were called inactive. Calls of active or inactive are those of the source. Unless noted, calls come from the whole dose curve.

Assays:
[1] = qHTS assay to identify small molecule agonists of the vitamin D receptor (VDR) signaling pathway - cell viability counter screen (AID 743224; active = well fitted curve in the direction sought with a large enough effect in the repeat runs; an effect the other way counts as inactive or inconclusive; note: series mostly up to about 63 µM; nearly all actives have a fitted effect of over 50% in size)
Outline: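 CellTiter-Glo viability readout on VDR-bla cells, measured after 16 h of compound treatment at 37C in the same wells.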

[2] = qHTS assay to identify small molecule antagonists of the vitamin D receptor (VDR) signaling pathway - cell viability counter screen (AID 743225; active = well fitted curve in the direction sought with a large enough effect in the repeat runs; an effect the other way counts as inactive or inconclusive; note: nearly all actives have a fitted effect of over 50% in size)
Outline: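 Cells (VDR-UAS-bla HEK 293T) are plated, rested 4 h at 37C, dosed with compound and 3 nM final 1-alpha,25-dihydroxy vitamin D3, and incubated 16 h. Viability is taken from CellTiter-Glo luminescence in the reporter wells.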

[3] = qHTS assay to identify small molecule agonists of the NFkB signaling pathway - cell viability counter screen (AID 1159515); note: series mostly up to about 61 µM; nearly all actives have a fitted effect of over 55% in size
Outline: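 Tox21 library compounds were tested for cytotoxicity against NFkB-bla ME-180 cells during a 5 hr exposure at 37 C. CellTiter-Glo luminescence served as the viability read-out.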

[4] = qHTS assay to identify small molecule agonists of the endoplasmic reticulum stress response signaling pathway (AID 1159516; active = well fitted activation curve with a large enough effect in the signal ratio in the repeat runs, not every such curve was filed as active; the % refers to the signal ratio)
Outline: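 Fluorescence at 460 and 530 nm (405 nm excitation) reports beta-lactamase from an ER stress response element in HeLa cells treated 5 hr at 37 C.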

[5] = qHTS assay to identify small molecule agonists of the endoplasmic reticulum stress response signaling pathway - cell viability counter screen (AID 1159517); note: series mostly up to about 61 µM; nearly all actives have a fitted effect of over 50% in size
Outline: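 Cpd-treated ESRE-bla HeLa (5 hr, 37 C) → LiveBLAzer 2 hr RT → CellTiter-Glo 30 min RT → luminescence.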

[6] = qHTS assay to identify small molecule antagonists of the retinoid-related orphan receptor gamma (ROR-gamma) signaling pathway - cell viability counter screen (AID 1159520; active = well fitted curve in the direction sought with a large enough effect in the repeat runs; an effect the other way counts as inactive or inconclusive; note: nearly all actives have a fitted effect of over 50% in size)
Outline: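 Tet-on ROR gamma CHO cells (1,000/well) were plated 4 hr, given compounds in DMSO for 2 hr at 37 C, then induced with 1 uM final doxycycline for 16 hr. Viability was read as ATP by CellTiter-Glo luminescence after 30 min.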

[7] = molecular target: Nuclear receptor ROR-gamma (Homo sapiens) (UniProt P51449); experiment: qHTS assay to identify small molecule antagonists of the retinoid-related orphan receptor gamma (ROR-gamma) signaling pathway (AID 1159521; active = well fitted curve in the direction sought with a large enough effect in the repeat runs; an effect the other way counts as inactive or inconclusive)
Outline: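 RORγ antagonism is scored from reduced reporter luminescence in Tet-on CHO cells. Induction used 1 uM final doxycycline hyclate for 16 h at 37 C, following a 2 h compound exposure.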

[8] = qHTS assay to identify small molecule agonists of the AP-1 signaling pathway - cell viability counter screen (AID 1159525); note: nearly all actives have a fitted effect of over 55% in size
Outline: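 Each titration point was normalised to DMSO and tetra n-octyl ammonium bromide controls. The read was Cell Titer Glo luminescence after 30 min at RT, following 5 h compound exposure of ME-180 AP-1-bla cells at 37 °C.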

[9] = qHTS assay to identify small molecule agonists of the AP-1 signaling pathway (AID 1159526)
[10] = molecular target: Retinoic acid receptor RXR-alpha (Homo sapiens) (UniProt P19793); experiment: qHTS assay to identify small molecule agonists of the RXR signaling pathway (AID 1159527); note: nearly all actives have a fitted effect of over 35% in size; note: potency is the fitted concentration of half-maximal effect
Retinoic acid receptor RXR-alpha (Homo sapiens), sequence (P19793 whole entry, looked up): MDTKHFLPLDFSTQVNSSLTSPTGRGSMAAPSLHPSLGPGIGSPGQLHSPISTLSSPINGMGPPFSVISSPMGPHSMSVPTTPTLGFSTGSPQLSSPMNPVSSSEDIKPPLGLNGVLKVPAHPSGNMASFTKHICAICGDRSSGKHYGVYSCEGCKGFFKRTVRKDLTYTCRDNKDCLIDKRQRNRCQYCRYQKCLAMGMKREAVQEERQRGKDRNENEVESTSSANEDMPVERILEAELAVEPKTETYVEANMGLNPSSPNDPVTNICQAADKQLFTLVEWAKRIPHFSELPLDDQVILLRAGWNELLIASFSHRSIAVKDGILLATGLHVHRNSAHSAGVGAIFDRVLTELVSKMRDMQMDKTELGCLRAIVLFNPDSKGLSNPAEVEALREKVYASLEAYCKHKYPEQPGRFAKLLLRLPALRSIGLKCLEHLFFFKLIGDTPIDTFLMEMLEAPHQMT
Outline: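 qHTS of the Tox21 10K library in GeneBLAzer RXR-alpha HEK 293T cells carrying a beta-lactamase reporter […]; 16 hr treatment, 9-cis retinoic acid as agonist control, FRET read-out.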

SMILES	outcome [1]	outcome [2]	outcome [3]	Potency [4]	outcome [5]	outcome [6]	outcome [7]	outcome [8]	Potency [9]	Potency [10]	activity, negative = cytotoxicity [6]	activity change, negative = inhibition [7]	viability change, negative = cytotoxic [8]	activation [9]	activation [10]
CCCCC(CC)COC(=O)CC#N (centres undefined)	inactive	inactive	inactive	inactive	inactive	inactive	inactive	inactive	inactive	inactive					
COC(=O)c1ccc(C(=O)O)cc1	inactive	inactive	inactive	inactive	inactive	inactive	inactive	inactive	inactive	inactive					
O=C(O)COc1ccc2ccccc2c1	inactive	inactive	inactive	inactive	inactive	inactive	inactive	inactive	inactive	inactive					
Clc1cc(Cl)c(Cl)c(Cl)c1Cl	inactive	inactive	inactive	inactive	inactive	inactive	inactive	inactive	inactive	inactive					
C/C(=N\O)c1ccc(OCC(=O)N2CCCCC2)cc1	inactive	inactive	inactive	inactive	inactive	inactive	inactive	inactive	inactive	inactive					
C=COCCCCO	inactive	inactive	inactive	inactive	inactive	inactive	inactive	inactive	inactive	inactive					
O=Cc1ccc(C(=O)O)cc1	inactive	inactive	inactive	inactive	inactive	inactive	inactive	inactive	inactive	inactive					
C[C@@H]1CCC[C@H](C)N1CCCC(O)(c1ccccc1)c1ccccn1 (some centres undefined)	inactive	inactive	inactive	inactive	inactive	inactive	inactive	inactive	inactive	inactive					
C[C@H]1COc2c(C3(N)CC3)c(F)cc3c(=O)c(C(=O)O)cn1c23	inactive	inactive	inactive	inactive	inactive	inactive	inactive	inactive	inactive	inactive					
C=CCCCCCCCCCCCCCC	inactive	inactive	inactive	inactive	inactive						0.624% [at 19 µM]	-3.67% [at 19 µM]	0.684% [at 15.8 µM]	-3.84% [at 15.8 µM]	-0.752% [at 15.8 µM]
CN(C)CCc1c[nH]c2ccc(C[C@H]3COC(=O)N3)cc12	inactive	inactive	inactive	inactive	inactive	inactive	inactive	inactive	inactive	inactive					
O=S(=O)(O)c1ccc(Cl)cc1	inactive	inactive	inactive	inactive	inactive	inactive	inactive	inactive	inactive	inactive					
C[C@@H](CN1CC(=O)NC(=O)C1)N1CC(=O)NC(=O)C1	inactive	inactive	inactive	inactive	inactive	inactive	inactive	inactive	inactive	inactive					
CN1CCN(C(=O)C2CCCCC2)CC1	inactive	inactive	inactive	inactive	inactive	inactive	inactive	inactive	inactive	inactive					
COc1cc(C(=O)NC2CCCNC2)cc(OC)c1OC (centres undefined)	inactive	inactive	inactive	inactive	inactive	inactive	inactive	inactive	inactive	inactive					
CCCCCCCCOCCC#N	inactive	inactive	inactive	inactive	inactive	inactive	inactive	inactive	inactive	inactive					
CC[N+](C)(CC)CC	inactive	inactive	inactive	inactive	inactive	inactive	inactive	inactive	inactive	inactive					
CC1(C)S[C@@H]2[C@H](NC(=O)Cc3ccccc3)C(=O)N2[C@H]1C(=O)O (tested in a mixture with another compound)	inactive	inactive	inactive	inactive	inactive	inactive	inactive	inactive	inactive	inactive					
CCCCN1C(=O)c2ccccc2C1=O	inactive	inactive	inactive	inactive	inactive	inactive	inactive	inactive	inactive	inactive					
CCCCCCC(O)CO (centres undefined)		inactive	inactive	inactive	inactive	inactive	inactive	inactive	inactive	12.3 µM (active)					
CCCc1ncc(C(=O)O)s1		inactive	inactive	inactive	inactive	inactive	inactive	inactive	inactive	inactive					
CC(C)OCCO		inactive	inactive	inactive	inactive	inactive	inactive	inactive	inactive	inactive					
CCC(C)(C)C		inactive	inactive	inactive	inactive	inactive	inactive	inactive	inactive	inactive					
CC1(C)CC(N)CC(C)(C)N1		inactive	inactive	inactive	inactive	inactive	inactive	inactive	inactive	inactive					
O=C(OOC(=O)c1ccccc1)c1ccccc1		inactive	inactive	inactive	inactive	inactive	inactive	inactive	inactive	inactive					
